Assay results: PubChem BioAssay (Tox21)
Results filed as inconclusive are left out. Activity calls are given as the source filed them. Calls follow the shape of the full dose curve.

assay: qHTS assay to identify small molecule agonists of the hypoxia (HIF-1) signaling pathway - cell viability counter screen (AID 1224844); conditions: HRE-bla ME-180 viability, CellTiter-Glo luminescence, 17 h; series mostly up to 76.8 µM; activity change, negative = cytotoxicity: at the top concentration; also: nearly all actives have a fitted effect of over 50% in size
From the text: National Center for Advancing Translational Sciences [NCATS]
NIH Chemical Genomics Center [NCGC]
U.S. Environmental Protection Agency [EPA]
National Institutes of Environmental Health Sciences [NIEHS]
National Toxicology Program [NTP]
U.S. Food and Drug Administration [FDA]
Hypoxia-inducible factor-1 (HIF-1) is the major hypoxia-regulated transcription factor that controls cellular responses to low oxygen concentration. HIF-1 is composed of two subunits: hypoxia responsive HIF-1-alpha and constitutively expressed HIF-1-beta, which is also known as aryl hydrocarbon receptor nuclear translocator. During hypoxic conditions, HIF-1-alpha heterodimerizes with HIF-1-beta and translocates into the nucleus where the HIF-1 complex binds to the hypoxia-response element (HRE) and activates expression of target genes such as VEGF (vascular endothelial growth factor). The HIF-1 pathway is essential to normal growth and development, and is involved in the pathophysiology of cancer, inflammation, and ischemia.
Using a beta-lactamase reporter-gene under control of the hypoxia response element, a cell-based assay [CellSensor(TM) HRE-bla ME-180 from Life Technologies, Carlsbad, CA] was used to measure hypoxia-induced signaling. Tox21 10K library compounds were measured for their ability to induce the reporter gene activity. The cytotoxicity of the Tox21 compound library against HRE-bla ME-180 cell line was tested in parallel by measuring cell viability using CellTiter-Glo assay (Promega, Madison, WI) in the same assay wells.
Tox21 Assay Protocol Summary:
HRE-bla ME-180 cells were dispensed at 2,000 cells per well in 6 uL of assay medium containing 0.5% dialyzed FBS into black wall/clear-bottom 1536-well plates using a Multidrop Combi (Thermo Scientific, Waltham, MA) dispenser. After the assay plates were incubated at 37C and 5% CO2 for 5 hrs, 23 nL of compounds dissolved in DMSO, positive controls or DMSO only was transferred to each well of the assay plate using a Pintool station (Kalypsys, San Diego, CA). The assay plates were incubated at 37C and 5% CO2 for 17 hrs. One uL of LiveBLAzerTM B/G FRET substrate (CCF4-AM) (Life Technologies) was added to each well using a Flying Reagent Dispenser (FRD, Aurora Discovery, San Diego, CA). After 2 hr incubation at room temperature, fluorescence intensity (405 nm excitation, 460 nm and 530 nm emissions) was measured using an Envision plate reader (PerkinElmer, Shelton, CT). For cytotoxicity, 4 ul/well of CellTiter-Glo reagent was added into the assay plates using an FRD. After 30 min incubation at room temperature, the luminescence intensity was measured using a ViewLux plate reader (PerkinElmer).
% is scaled to controls: 0 for no effect and ±100 for the full control effect; potency is read from the fitted curve at half-maximal effect.

SMILES	activity change, negative = cytotoxicity	Potency
O=C(O)CC(=O)C(=O)O	5.8% (inactive)	
O=C(NCC1CN(c2ccc(N3CCOCC3=O)cc2)C(=O)O1)c1ccc(Cl)s1 (stereo not given)	-2.02% [at 35.3 µM] (inactive)	
C=C1C(=C/C=C2\CCC[C@]3(C)[C@@H]([C@H](C)/C=C/[C@@H](O)C4CC4)CC[C@@H]23)C[C@@H](O)C[C@@H]1O	-21.9% [at 35.3 µM] (inactive)	
CNC(=O)CN(CCN(CCN(CC(=O)[O-])CC(=O)NC)CC(=O)[O-])CC(=O)[O-].O.[Gd+3]	1.59% [at 35.3 µM] (inactive)	
C=C(C)C(=O)OCC	0.628% (inactive)	
CCCCC1=NC2(CCCC2)C(=O)N1Cc1ccc(-c2ccccc2-c2nn[nH]n2)cc1	-1.82% [at 35.3 µM] (inactive)	
Cc1ncc(CO)c(C=O)c1O	5.55% [at 35.3 µM] (inactive)	
C/C=C/C=C/CO	-6.9% (inactive)	
CCCCC(CC)COC(=O)CCCCCCCCC(=O)OCC(CC)CCCC (stereo not given)	1.22% (inactive)	
CC(C)O.CC(C)O.CCOC(=O)/C=C(\C)O.CCOC(=O)/C=C(\C)O.[Ti]	-1.32% (inactive)	
O=C(O)C(S)C(S)C(=O)O (stereo not given)	6.15% [at 35.3 µM] (inactive)	
COCCCN1CCC(NC(=O)c2cc(Cl)c(N)c3c2OCC3)CC1	-9.62% [at 35.3 µM] (inactive)	
CCCCNc1ccc(C(=O)OCCOCCOCCOCCOCCOCCOCCOCCOCCOC)cc1	15.5% [at 35.3 µM] (inactive)	
CCC(C)c1cc(C(C)(C)C)c(O)c(C(C)(C)C)c1 (stereo not given)	0.0284% (inactive)	
C#Cc1cccc(Nc2ncnc3cc(OCCOC)c(OCCOC)cc23)c1	-27.4% [at 35.3 µM] (inactive)	
CCN(CC)CCOC(=O)C(c1ccccc1)C1CCCCC1 (stereo not given)	-13.9% [at 35.3 µM] (inactive)	
Cc1[nH]c(C)c(Cl)c(=O)c1Cl	12.4% [at 15.8 µM] (inactive)	
C=CCOC(=O)CCC1CCCCC1	-0.979% (inactive)	
CC(C)Cc1ccc(C(C)C(=O)OCc2ccccn2)cc1 (stereo not given)	-0.174% [at 35.3 µM] (inactive)	
CC(C)C[C@H]1C(=O)N2CCC[C@H]2[C@]2(O)O[C@](NC(=O)[C@@H]3C=C4c5cccc6[nH]c(Br)c(c56)C[C@H]4N(C)C3)(C(C)C)C(=O)N12	-18.4% [at 35.3 µM] (inactive)	

SMILES	activity change, negative = cytotoxicity	Potency
CCn1cc(C(=O)O)c(=O)c2cnc(N3CCNCC3)nc21	-0.351% [at 35.3 µM] (inactive)	
C#C[C@]1(O)CC[C@H]2[C@@H]3CCc4cc(OC5CCCC5)ccc4[C@H]3CC[C@@]21C		15.1 µM (active)
O=C(O)C1(C(=O)O)CCC1.[NH2-].[NH2-].[Pt+2]	2.43% [at 35.3 µM] (inactive)	
O=C(Nc1ccc(S(=O)(=O)N2CCOCC2)cc1)c1cc(Cl)ccc1NS(=O)(=O)c1ccc(Cl)s1	23.5% [at 35.3 µM] (inactive)	
CCCn1cnc2c1c(=O)n(CCCCC(C)=O)c(=O)n2C	0.524% [at 35.3 µM] (inactive)	
NCc1ccccc1Sc1ccccc1CO	-2.2% [at 35.3 µM] (inactive)	
CC(CSC(=O)c1ccccc1)C(=O)N1C[C@@H](Sc2ccccc2)C[C@H]1C(=O)O (stereo not given in full)	-3.08% [at 15.8 µM] (inactive)	
CCc1cc(C2=C(C(=O)O)N(c3ccccc3C(F)(F)F)S(=O)(=O)c3ccccc32)cc2c1OCO2		21.6 µM (active)
C[C@@H](c1ncncc1F)C(O)(Cn1cncn1)c1ccc(F)cc1F (stereo not given in full)	-2.15% [at 35.3 µM] (inactive)	
O=C(CS)Nc1ccccc1	-0.893% [at 35.3 µM] (inactive)	
CCNc1cc(O)ccc1C	-0.989% (inactive)	
Brc1c2ccccc2c(Br)c2ccccc12	-13.7% [at 6.97 µM] (inactive)	
O=C1CCC(=O)O1	-4.92% (inactive)	
Nc1ccccc1S(=O)(=O)c1ccccc1	15% (inactive)	
c1ccc(-c2ccccn2)nc1	-2.31% (inactive)	
Cc1cccc(Nc2ccccc2)c1	1.04% (inactive)	
Clc1ccc2c(c1)CCc1cccnc1C2=C1CCNCC1	-29.5% [at 35.3 µM] (inactive)	
c1ccc(CNCCNCc2ccccc2)cc1	17.4% [at 35.3 µM] (inactive)	
COC(C)OC	4.53% (inactive)	
O=CC1CC=CCC1 (stereo not given)	0.692% (inactive)	
